PubChem BioAssay AID1817 (Sanford-Burnham Center for Chemical Genomics, 2009)
The whole screen tested about 290,000 compounds, of which about 50 (0.02%) were called active.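 Rule for the calls: active = displacement of at least 50% at 20 µM, with a fluorescence ratio check between 0.3 and a set limit; inactive = the rest.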 This excerpt belongs to a sample that is enriched for actives. Results with a measured potency or affinity are listed apart.

Target: E3 ubiquitin-protein ligase SIAH1 (Homo sapiens) (UniProt Q8IUQ4)
Test: blockers of Siah-1 interaction with plectin peptide – biochemical, fluorescence polarization, rhodamine-plectin, uHTS, primary screen (AID 1817);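 note: plate controls were Siah plus tracer with DMSO for no effect and tracer alone without Siah for full effect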
Conditions: Siah-1 / rhodamine-plectin peptide fluorescence polarization; at 20 µM; stronger effect = higher value

Sequence of E3 ubiquitin-protein ligase SIAH1 (Homo sapiens) (Q8IUQ4 whole entry, looked up): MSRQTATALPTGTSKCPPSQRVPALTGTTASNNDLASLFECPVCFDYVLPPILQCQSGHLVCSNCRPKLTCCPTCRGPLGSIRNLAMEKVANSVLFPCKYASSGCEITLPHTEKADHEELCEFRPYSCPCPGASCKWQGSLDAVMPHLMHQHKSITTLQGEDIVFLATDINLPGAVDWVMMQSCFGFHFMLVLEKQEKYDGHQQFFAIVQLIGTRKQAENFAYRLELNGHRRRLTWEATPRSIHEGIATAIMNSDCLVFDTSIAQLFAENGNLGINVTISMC

displacement, active:
CCOc1ccccc1-c1c2cc(O)c(=O)cc-2oc2cc(O)c(O)cc12 61.3%, C=CCNC(=S)Nc1ccc2nsnc2c1 52.1%, O=C(Nc1ccc(S(=O)(=O)Nc2nccs2)cc1)/C(=C/c1ccccc1Cl)NC(=O)c1ccccc1 54.4%, COC(=O)c1ccc2c(c1O)C(=O)c1ccccc1C2=O 71.8%, Cc1c(C)n(C(=O)CSc2nc3ccccc3[nH]2)c2ccccc12 51%, O=C(COC(=O)c1ccc2c(c1[N+](=O)[O-])C(=O)c1ccccc1C2=O)NC1CC1 76.3%, CC(C)(C)c1nnc(N/N=C/c2ccccc2)n(N)c1=O 51.9%, CCCCNC1=CC(=O)C(=O)c2ccccc21 60%, Cc1nc(N)sc1-c1csc(Nc2ncccn2)n1 57.3%

displacement, inactive:
C/C(=N\NC(=O)c1nnn(-c2nonc2N)c1CN1CCCCC1)c1ccccc1O -0.3%, C=CCc1cccc2cc(C(=O)Nc3ccc(NC(C)=O)cc3)c(=O)oc12 9.1%, Cc1ccc(NC2=CC(=O)C(=O)c3ccccc32)cc1 3.3%, O=C(NCc1ccc(F)cc1)c1cc(-c2cccs2)on1 3.6%, COCCNC(=O)/C(C#N)=C/c1ccc(OCc2ccc(F)cc2)cc1 -1.7%, COCCNC(=O)CSc1nc2cc(OC)c(OC)cc2c(=O)n1Cc1ccc(OC)cc1 0.2%, COC(=O)c1cc2ccccc2oc1=O -2.6%, Cc1sc2cc(-c3cccc([N+](=O)[O-])c3)c(-c3cccc([N+](=O)[O-])c3)c[n+]2c1C 5.1%, CCCc1nnc(NC(=O)C2CC(=O)N(CCc3ccc(F)cc3)C2)s1 (stereo not given) 24.3%, Cc1nc(NC(=S)NC(=O)c2cncc(Br)c2)ccc1Br -7%, CCOC(=O)C1(S(=O)(=O)c2ccc(Cl)cc2)CCN(Cc2ccc(C)cc2)CC1 -0.2%, CCc1nnc(NS(=O)(=O)c2ccc(NC(=S)NC(=O)/C=C/c3cccs3)cc2)s1 15.5%, Cc1ccsc1/C=N/N=C/c1sccc1C -9.3%, Cn1c(Cl)c(/C=N/OC(=O)c2ccccc2Cl)c2ccccc21 -1.7%, COc1cc(S(=O)(=O)NC(C)C)ccc1Cl 3%, CC(=O)Nc1cccc(Oc2ncccc2[N+](=O)[O-])c1 -3%, Cc1ccc(-c2nnc(SCC(=O)NC(=O)Nc3ccc(C)cc3C)n2N)cc1 5.1%, COc1cc(OC)c(-c2c3cc(O)c(=O)cc-3oc3cc(O)c(O)cc23)cc1OC 48%, Cc1cc(NS(=O)(=O)c2ccc(NC(=O)C(C)Oc3cc(C)c(Cl)c(C)c3)cc2)no1 (stereo not given) 0.9%, CCOc1ccc2noc3c2c1C(=O)c1ccccc1-3 37.3%, Cc1ccc(O)c(N=Cc2cc(Cc3ccccc3)cc([N+](=O)[O-])c2O)c1 22.9%, CCOCCCNc1nc2c(C)cccn2c(=O)c1/C=C1\SC(=S)N(CC(C)C)C1=O -1.2%, COc1ccc(OC)c(-c2c3cc(O)c(=O)cc-3oc3cc(O)c(O)cc23)c1 58.5%, O=C(Nc1ccc(Br)cc1)c1ccc(N2C(=O)C3CCCCC3C2=O)cc1 (stereo not given) -1%, CCOC(=O)N/N=C\c1ccc(OC(=O)c2ccc3c(c2)OCO3)cc1 1.3%, C/C(=N\OC(=O)Nc1ccccc1)c1cnn(-c2cc(C(F)(F)F)cc(C)n2)c1C 5.7%, CCCn1c(=O)c(C(=O)NCc2ccncc2)c(O)c2ccccc21 8.4%, Cc1oc2c(C)c3oc(=O)c(CC(=O)N[C@@H](CC(C)C)C(=O)N[C@@H](Cc4ccccc4)C(=O)O)c(C)c3cc2c1C 30.3%, CSc1ccc(/C=C/C(=O)N2CCCN(C)CC2)cc1 4%, CCN(CC)C(=O)c1ccc2c(c1[N+](=O)[O-])C(=O)c1ccccc1C2=O 34.3%, COCCNC(=S)N(CCc1c(C)[nH]c2ccc(C)cc12)Cc1ccco1 1.4%, CC1CCc2onc(C(=O)NCc3ccco3)c2C1 (stereo not given) 3.6%, COc1ccccc1NC(=O)CN(Cc1ccco1)C(=O)c1ccc(-n2nc(C)cc2C)cc1 -1.4%, O=C(O)Cn1c(=S)sc2ccccc21 -2.4%, Cc1ccccc1Nc1nc(-c2sc(NC(=O)c3ccccc3)nc2C)cs1 -5.4%, Cc1oc2cc(O)ccc2c(=O)c1-c1ccccc1 8.8%, CCOC(=O)N1CCN(c2cc(NCCC(=O)O)c3c4c(onc24)-c2ccccc2C3=O)CC1 16.7%, Nc1ccc(-c2c3ccc(=O)cc-3oc3cc(O)ccc23)cc1C(=O)O 3%, CCc1nnc(NS(=O)(=O)c2ccc(NC(=S)NC(=O)/C=C/c3ccc([N+](=O)[O-])cc3)cc2)s1 12.8%, O=C(NCc1ccccc1)c1cc(-c2cccs2)on1 -1.2%, C=CCn1c(SCCC)nc(O)cc1=O 3%, COc1ccc(OCCn2c(N)nc3ccccc32)cc1 3.4%, CN1C(=O)NC(c2cccc([N+](=O)[O-])c2)C2=C1CCCC2=O (stereo not given) 3%, COC(=O)CCSc1nc(N2CCOCC2)c2c(c1C#N)CC(C)(C)OC2 1.2%, CC(C)CNS(=O)(=O)c1ccc(CC(C)C)cc1 1.9%, CCCN1C(=O)/C(=c2\s/c(=C3\C=Cc4ccccc4N3CC)c(=O)n2-c2ccccc2)SC1=S -1.6%, O=S(=O)(O)c1cccc(N=Nc2c(O)ccc3ccccc23)c1 -4.3%, C/C(=N\NC(=O)c1c(Cl)cnn1C)c1cccc(NC(=O)COc2ccccc2)c1 0.3%, CC(=O)c1ccc(NC(=O)CCNS(=O)(=O)c2ccccc2F)cc1 -1.6%, Cc1cc(CN(C)C(=O)CC2C(=O)NCCN2Cc2ccc(-c3ccccc3)cc2)on1 (stereo not given) -0.5%, CCN1C(=C(C#N)C#N)C=Cc2ccccc21 8.2%, CN(CCOc1ccccc1)S(=O)(=O)c1ccc2oc3ccccc3c2c1 2.8%, Oc1ccc(/C=N/Nc2cccc3cccnc23)c(O)c1 -3.9%, COc1cc(OC)c(OC)cc1CN1CCCC(C(=O)c2sccc2C)C1 (stereo not given) -6.6%, Cc1nn(C)c(Oc2cccc(C(F)(F)F)c2)c1C=O -3.5%, CC12CCC(C(=O)N(NC(=O)c3ccc(O)cc3)C1=O)C2(C)C (stereo not given) -2.6%, Nc1c(O)ccc2c1C(=O)c1ccccc1C2=O 14.9%, CCOC(=O)c1sc(=S)n(CC)c1N -0.9%, O=C(/C=C/c1ccc(OCCCF)cc1)NCc1ccc(Cl)cc1 33.7%, COc1ccc(-c2cc(C(=O)N3CCc4ccccc4C3)no2)cc1 0.3%, Cc1cccc(N2CCN(C(=O)c3ccc(NC(=O)C4CCCO4)cc3)CC2C)c1 (stereo not given) 1.8%, O=C(CNC(=O)c1ccccc1F)NC1CCN(Cc2ccccc2)CC1 -3.7%, CC(C)N1CCC(N2CCN(C/C=C/c3ccc(F)cc3)CC2CCO)CC1 (stereo not given) 12%, COc1ccccc1C(=O)Nc1ccnn1C1CCN(Cc2ccc3nonc3c2)CC1 7.2%, N#Cc1ccc(NC(=O)CNc2cc(S(=O)(=O)N3CCOCC3)ccc2NCC2CCCO2)cc1 (stereo not given) -0.4%, COc1cccc(C(C(=O)NC2CCCCC2)N(C(=O)c2cccs2)c2ccc3c(c2)OCO3)c1 (stereo not given) -1%, COC(=O)c1ccc2c(=O)n(CCCN3CCCC3=O)c(=S)[nH]c2c1 -3.7%, COc1cc2ncnc(NCc3ccccc3C)c2cc1OC 4.9%, Cc1ccc(S(=O)(=O)N2CCN(c3cccc(C)c3)CC2)cc1 12.1%, O=C(COC(=O)c1ccc2c(c1Cl)C(=O)c1ccccc1C2=O)NC1CC1 -3.3%, O=C(O)c1nc(-c2ccccc2)n(-c2cccc(C(F)(F)F)c2)n1 -2.9%, CCOC(=O)c1ccc(-n2c(O)c(/C=N/NC(=O)C3COc4ccccc4O3)c3ccccc3c2=O)cc1 (stereo not given) -6%, Cc1ccc(N=Cc2sccc2C)cc1C 1.9%, CCc1nc(Cl)c(C#N)c2c1CCCC2 3.8%, Cc1nc(N)sc1-c1csc(Nc2ccccn2)n1 -1.4%, Cc1ccc(NC(=O)CCC(=O)OCc2ccc(Br)cc2)cc1 1.1%, O=c1cc2oc3cc(O)c(O)cc3c(-c3ccccc3[N+](=O)[O-])c-2cc1O 48.7%, CN1CCN(C(=O)c2cn(-c3ccccc3)nc2-c2cccnc2)CC1 -0.3%, CC(=O)Nc1ccc(N=Cc2c(O)c3ccccc3oc2=O)cc1 1.2%, O=[N+]([O-])c1cc(Br)c(O)c(C=Nc2ccc(N3CCOCC3)cc2)c1 41.8%, O=C(N/N=C/c1cccnc1)c1ccc2c(c1)OCCO2 -2.3%
